# In PubChem BioAssay AID1946 (Johns Hopkins Ion Channel Center, 2009):
# Hit rate of the full screen: of about 2,400 compounds, about 180 (7.5%) were called active. Shown is part of a subset that was picked to be rich in actives. Values without a mark were called inactive.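 How the source made its calls: active means readout below zero, meaning a drop past 3 SD under the dofetilide-free negative control mean; inactive means the rest.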
# Target: Potassium voltage-gated channel subfamily KQT member 2 (Rattus norvegicus) (UniProt O88943)
# Experiment: rat KCNQ2 channel inhibition by compounds alone, confirmation, counter-screen for hERG block protector project, cell-based, CHO, FluxOR thallium flux (AID 1946)
# Conditions: CHO-KCNQ2 cells, FluxOR thallium flux fluorescence; at 10 µM; hits give low values; zero marks the 3-SD hit cutoff
# Sequence of Potassium voltage-gated channel subfamily KQT member 2 (Rattus norvegicus) (O88943 whole entry, looked up): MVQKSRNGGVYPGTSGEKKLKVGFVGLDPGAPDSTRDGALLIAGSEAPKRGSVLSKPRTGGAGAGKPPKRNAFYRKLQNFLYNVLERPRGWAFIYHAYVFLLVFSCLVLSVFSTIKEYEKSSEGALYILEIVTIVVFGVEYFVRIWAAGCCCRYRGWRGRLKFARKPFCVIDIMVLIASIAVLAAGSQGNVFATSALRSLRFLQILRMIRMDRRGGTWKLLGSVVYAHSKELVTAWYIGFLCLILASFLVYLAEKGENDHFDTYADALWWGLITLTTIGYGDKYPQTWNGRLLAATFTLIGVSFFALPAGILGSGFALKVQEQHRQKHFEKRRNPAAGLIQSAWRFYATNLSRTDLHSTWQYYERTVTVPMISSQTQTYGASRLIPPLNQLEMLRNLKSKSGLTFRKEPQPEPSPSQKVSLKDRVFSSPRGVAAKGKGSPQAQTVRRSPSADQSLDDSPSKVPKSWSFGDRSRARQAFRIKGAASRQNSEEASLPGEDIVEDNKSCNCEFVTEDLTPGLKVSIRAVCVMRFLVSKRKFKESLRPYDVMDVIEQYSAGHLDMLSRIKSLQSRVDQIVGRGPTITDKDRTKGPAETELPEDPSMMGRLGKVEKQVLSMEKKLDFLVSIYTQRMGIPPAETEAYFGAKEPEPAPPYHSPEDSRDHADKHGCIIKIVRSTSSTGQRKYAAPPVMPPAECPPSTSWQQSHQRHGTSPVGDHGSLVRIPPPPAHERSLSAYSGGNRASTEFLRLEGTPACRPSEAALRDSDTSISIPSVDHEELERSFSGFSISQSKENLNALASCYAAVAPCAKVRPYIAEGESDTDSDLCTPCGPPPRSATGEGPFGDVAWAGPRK
row,Compound,activity change vs negative control
1,Cc1cccnc1NC(=O)c1csnn1,14.2%
2,CC1CCN(C(=S)NC(=O)c2cccs2)CC1,23.7%
3,CCOC(=O)c1sc2ncnc(NCc3ccco3)c2c1C,66.3%
4,CCOC(=O)C1=NN(C(=O)c2cccc(Br)c2)C(O)(C(C)(C)C)C1 (centres undefined),111%
5,Cc1cccc(NC(=O)C(=O)NNC(=O)c2ccc(C(C)(C)C)cc2)c1,134%
6,S=c1[nH]c(-c2ccc(Cl)cc2)cs1,140%
7,Cc1ccc(-n2nc3ccc(N)cc3n2)c(C)c1,-14.5% (active)
8,CCOC(=O)C1=NN(C(=O)c2ccccc2)C(O)(c2ccc(C)cc2)C1 (centres undefined),32%
9,O=C(Nc1ccc(-c2csc(Nc3cccc(C(F)(F)F)c3)n2)cc1)c1ccccc1,-0.8% (active)
10,Cc1ccc(-c2c(=O)n(O)c3ccccc3[n+]2[O-])cc1,88.6%
11,Cc1ccc(NC(=S)NC(=O)c2sc3ccccc3c2Cl)c(C(=O)O)c1,36.9%
12,Cc1cccc(/C=N/n2c(COc3ccccc3)n[nH]c2=S)c1,14.1%
13,Cc1ccc(C(C)NC(=O)c2ccc3c(c2)OCO3)cc1C (centres undefined),58.4%
14,C/C(=N\Nc1nc(C)c(C)s1)c1ccc([N+](=O)[O-])cc1,31.5%
15,C=CCSc1nc2sc3c(c2c(=O)n1CC)CCc1ccccc1-3,35%
16,Cc1cc(C)c(-c2cc(NC(=O)COC(=O)c3ccc(NC(=O)CC#N)cc3)n(-c3ccccc3)n2)cc1C,7.4%
17,O=C(COC(=O)C1CCC(=O)N1)Nc1ccc(Oc2ccccc2)cc1 (centres undefined),10.5%
18,CC(NC(=O)c1ccc(Br)cc1)c1ccc2c(c1)CCCC2 (centres undefined),62.8%
19,O=C(CCN1C(=O)/C(=C\C=C\c2ccccc2)SC1=S)Nc1cccc(C(=O)O)c1,0.8%
20,CC(C)C(=O)Nc1ccc(NC(=O)CCc2ccccc2)cn1,-1.8% (active)
21,COc1ccc(S(=O)(=O)Nc2cccnc2)cc1,-2.7% (active)
22,Cc1cc(OCc2ccc(C(=O)Nc3ccc(C(=O)O)cc3)o2)ccc1Cl,5.6%
23,Cc1cccc(OCC(=O)NC(=S)N2CCCc3ccccc32)c1,-0.9% (active)
24,Cc1[nH]n(-c2cccc3ccccc23)c(=O)c1/C=N/c1sc2c(c1C#N)CCC2,23.1%
25,O=C(NC(=S)NNC(=O)[C@H]1C[C@@H]1c1ccccc1)c1cccc(F)c1,-9% (active)
26,Cc1ccc(/C(O)=C/C(=O)C(=O)NC23CC4CC(CC(C4)C2)C3)cc1,32.5%
27,O=C(CN1CCN(Cc2ccccc2)CC1)NCc1ccccc1Cl,17.7%
28,CN(C)c1oc(-c2ccccc2[N+](=O)[O-])nc1C#N,16.4%
29,Cc1ccc(C(=O)CC(=O)COc2ccc(Cl)cc2C)cc1,13.2%
